# Compounds with a hit are over-represented: about 4.1% of the library has one in this group of screens.
# hcDAF12 agonist = H. contortus DAF-12 activation, primary screen; activation, % at 6.8 µM; actives 1.4% (n = 370,000); AID 652067; HEK293 hcDAF-12 lit1-tk-luc reporter, luminescence; 0% DMSO, 100% Δ7-dafachronic acid;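 active means activation above the mean of all tested compounds plus 3 SD, cut at about 5.5% in these data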;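 further: 100% = response to 3 µM Δ7-dafachronic acid high control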
# DAX1 inh-1 = inhibits human nuclear receptor DAX1; actives 0.99% (n = 340,000); HEK293 Gal4-DAX1 luciferase reporter, luminescence; inhibition, % at 6.75 µM;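 active means inhibition above the mean over all tested compounds plus 3 SD, cut at about 4.2% in these data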;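 further: 0% = DAX1-transfected cells with DMSO and 100% = empty-vector control cells with DMSO; inhibition shows as a rise in luminescence from relieved DAX1 repression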
# DAX1 inh-2 = blocks DAX1 repression of SF-1 activated StAR promoter; inhibition, % at 6.8 µM; HEK293T StAR-luciferase reporter, SF-1/DAX-1 repression relief; actives 1.1% (n = 370,000); AID 652010;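 active means inhibition above the mean over all tested compounds plus 3 SD, cut at about 3.6% in these data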;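 further: 0% = DAX-1 cells with DMSO and 100% = cells lacking DAX-1 with DMSO; higher inhibition means more luminescence from relief of DAX-1 repression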
# hgDAF12 agonist = agonists of H. glycines DAF-12 nuclear receptor; HEK293 GAL4-hgDAF12 UAS-luciferase reporter, agonist luminescence; normalized to butyrate control; activation, % at 6.8 µM; actives 1.8% (n = 370,000);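 active means activation above a cutoff set at the mean of all screened compounds plus 3 SD, cut at about 10% in these data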;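 further: 0% = DMSO wells and 100% = sodium butyrate wells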
# ssDAF12 agonist = activates DAF-12 receptor from parasite S. stercoralis; HEK293 ssDAF-12/GRIP1 lit1-tk-luc reporter, luminescence; % of 3 µM dafachronic acid response; activation, % at 6.8 µM; actives 1% (n = 370,000);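 active means activation above the mean over all tested compounds plus 3 SD, cut at about 0.9% in these data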;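 further: 0% = DMSO-only wells and 100% = 3 µM delta7-dafachronic acid wells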
# hgDAF12 conf = confirmation of H. glycines DAF-12 agonists; shares compounds with hgDAF12 agonist; HEK293 GAL4-hgDAF12 luciferase reporter, agonist mode; percent of butyrate response; actives 80% (n = 3,300); activation, % at 6.8 µM; AID 743050;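 active means mean activation over triplicate wells above the hit cutoff derived from the earlier primary screen, cut at about 11% in these data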;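 further: 0% = DMSO low control and 100% = 2 mM sodium butyrate high control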
# LXR ag 2 = LXR-beta agonism as DAF-12 counter-screen; shares compounds with hgDAF12 agonist; HEK293 Gal4-LXR luciferase reporter, 24 h; activation, % at 6.8 µM; 3,300 tested, under 10 active;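 active means mean activation of the triplicate above a set limit carried over from the primary screen, none filed active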
# Target sequence (P55055 whole entry, looked up, the tested form may be a part): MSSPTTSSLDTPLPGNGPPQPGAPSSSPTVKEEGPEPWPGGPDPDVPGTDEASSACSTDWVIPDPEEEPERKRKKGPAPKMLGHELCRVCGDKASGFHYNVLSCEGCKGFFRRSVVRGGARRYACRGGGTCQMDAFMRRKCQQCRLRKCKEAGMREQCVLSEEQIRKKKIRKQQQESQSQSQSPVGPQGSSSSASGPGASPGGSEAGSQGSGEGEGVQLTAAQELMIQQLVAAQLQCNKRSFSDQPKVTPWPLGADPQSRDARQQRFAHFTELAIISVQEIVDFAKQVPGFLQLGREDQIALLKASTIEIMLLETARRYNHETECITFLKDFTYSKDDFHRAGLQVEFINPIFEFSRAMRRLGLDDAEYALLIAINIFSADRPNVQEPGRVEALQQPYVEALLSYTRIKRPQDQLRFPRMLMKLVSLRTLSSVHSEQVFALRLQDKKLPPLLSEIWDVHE
# An asterisk follows results filed as active; · = no result given.
SMILES,hcDAF12 agonist,DAX1 inh-1,DAX1 inh-2,hgDAF12 agonist,ssDAF12 agonist,hgDAF12 conf,LXR ag 2
O=C(Nc1cc(-c2ccccc2)[nH]n1)c1ccccc1,4,3,2,14*,0,16*,1
COc1cccc(C(=O)Nc2cc3c(cc2Cl)OCCCO3)c1,2,2,4,14*,0,14*,0
COC(=O)c1sccc1-c1ccc(C(=O)Nc2ccccc2)o1,6,3,2,13*,0,13*,1
Cc1nn(-c2ccccn2)c2c1-c1nc(N)ncc1CC2,1,1,2,18*,0,10*,0
CCCc1cc(C(=O)NCc2ccccc2)no1,2,1,2,5,0,·,·
Cc1ccc(/C=C/C(=O)Nc2ccccc2C(N)=O)cc1,4,-1,4.4*,18*,0,15*,1
Cc1ccc(C(=O)c2coc3ccc(O)cc23)cc1,5,2,4,18*,1.1*,22*,1
CCOC(=O)Nc1ccc2nc(-c3cscn3)[nH]c2c1,3,0,-1,16*,0,14*,0
COC(=O)c1cc(-c2cc(Cl)cc(Cl)c2)c(=O)n2c1CCC2,0,·,-1,-1,-1,·,·
CSCc1ccc(C(=O)Nc2cccc(C)c2C)cc1,2,1,1,14*,1.7*,11*,0
COc1ccc2nc(NC(=O)c3ccco3)sc2c1,4,-3,1,6,-1,·,·
CCC(C(=O)NN1C(=O)c2ccccc2C1=O)c1ccccc1 (configuration not stated),2,0,0,-2,-1,·,·
CC(=O)c1ccc(NC(=O)c2noc3c2CCCCC3)cc1,2,2,3.8*,14*,1,17*,1
CC1(C)NC(=O)N(CC(=O)OCC(=O)Nc2sccc2C#N)C1=O,3,0,2,0,-1,·,·
O=C(O)CCS(=O)(=O)c1ccccc1Cl,0,0,0,17*,-2,1,0
Cc1oc(=O)c(NC(=O)c2ccccc2)cc1C(N)=O,1,·,0,-1,0,·,·
CC(C)Cc1nnc(NC(=O)Nc2ccccc2)s1,2,0,2,21*,-2,14*,0
CC(NS(=O)(=O)c1ccc(CCC(=O)NCc2cccnc2)cc1)c1ccccc1 (configuration not stated),-2,1,0,-3,-1,·,·
CC(=O)c1sc(N/N=C\c2ccc(N(C)C)cc2)nc1C,3,4.5*,2,14*,0,16*,1
O=C(Nc1cccc(F)c1)Nc1nnc([C@@H]2C[C@H](O)[C@@H](CO)O2)s1,4,·,3,5,-1,·,·
CC(C)CN1CCC(=O)N([C@H](COc2ccccc2)c2ccccc2)CC1,-1,3,0,0,-1,·,·
COc1cccc(N2C(=O)C(c3ccccc3)=C(c3nc4ccccc4s3)C2NC(C)=O)c1 (configuration not stated),0,0,0,-1,-1,·,·
CC(C)c1onc(C(=O)N2CCOCC2)c1[N+](=O)[O-],-2,-1,0,-1,-1,·,·
Cc1ccc(NC(=O)c2ccc(CSc3nnc(C)s3)cc2)cc1,4,3,2,16*,0,14*,1
Cc1nc(-c2ccc(NC(=O)c3ccccc3C)cc2)cs1,2,1,2,20*,0,16*,1
Cc1ccc(NC(=O)N/C=C/c2ccccc2)cc1,2,1,2,9,-1,·,·
O=S1(=O)c2ccc(Br)cc2OC[C@@H](Cc2ccccc2)N1Cc1cn(Cc2ccc(F)cc2)nn1,-2,·,-1,1,-1,·,·

# From PubChem
